# According to PubChem BioAssay (NCATS):
# Results filed as inconclusive are left out. Where a call stands in place of a potency, no number is given. Activity calls are given as the source filed them. Calls come from the whole dose curve; as a rule, active = well fitted inhibition curve with a large enough effect; inconclusive = small, poorly fitted or top-dose-only effect; inactive = flat fitted curve, though single readings scatter.
# Target: Calcium and integrin-binding protein 1 (Homo sapiens) (UniProt Q99828)
# Sequence (Q99828 whole entry, looked up): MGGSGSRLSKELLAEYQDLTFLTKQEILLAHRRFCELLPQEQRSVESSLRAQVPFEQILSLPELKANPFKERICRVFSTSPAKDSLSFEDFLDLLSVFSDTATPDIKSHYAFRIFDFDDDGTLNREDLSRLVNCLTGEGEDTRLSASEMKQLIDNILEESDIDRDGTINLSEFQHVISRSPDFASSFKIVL
# Assay: Primary qHTS for Identification of Calcium Integrin Binding Protein 1 (CIB1) Competitor (AID 1508620); note: top concentration of the series differs between compounds
# Conditions: CIB1-GST / FITC-alphaIIb peptide fluorescence polarization; series mostly up to 57.7 µM
# Method in brief: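 Fluorescence polarization competition: GST-tagged CIB1 (1 uM final) preincubated with compound 15 min at room temperature, then FITC-labelled alphaIIb peptide (100 nM final) added. After 15 min at room temperature, polarization read at Ex 480/Em 540.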
row,SMILES,Potency
1,CC(=O)O[C@H](C[C@@H](C)[C@H]1C(=O)[C@H](O)[C@@]2(C)[C@@H]3CCC4C(C)(C)[C@@H](O[C@@H]5OC[C@H](O)[C@H](O)[C@H]5O)CC[C@@]45C[C@@]35CC[C@]12C)[C@@H]1OC1(C)C (stereo partly drawn),inactive
2,CN(C)C/C=C/C(=O)Nc1ccc(C(=O)Nc2cccc(Nc3ncc(Cl)c(-c4c[nH]c5ccccc45)n3)c2)cc1,inactive
3,O=C(/C=C/c1ccc(O)cc1)O[C@H]1[C@@H]2C=CO[C@@H](O[C@@H]3O[C@H](CO)[C@@H](O)[C@H](O)[C@H]3O)[C@@H]2[C@@]2(CO)O[C@@H]12,inactive
4,CC1(C)CC2C(O)C3=C(CC(C)(O)C2C1)C(=O)OC3O (stereo not drawn),inactive
5,CCC(C)(O)C(O)C(=O)OCc1ccc(O[C@@H]2O[C@H](CO)[C@@H](O)[C@H](O)[C@H]2O)c(OC)c1 (stereo partly drawn),inactive
6,COC(=O)C1C(c2ccc(O)cc2)C(C(=O)OC)C1c1ccc(O)cc1 (stereo not drawn),inactive
7,COc1ccc([C@H]2Cc3cccc(O)c3C(=O)O2)cc1,inactive
8,C/C=C(\C)C(=O)O[C@H]1[C@@H](O[C@]2(COC(=O)CC(C)C)O[C@H](COC(=O)C(C)C)[C@@H](OC(C)=O)[C@@H]2O)O[C@H](COC(C)=O)[C@@H](O)[C@@H]1O,inactive
